According to PubChem BioAssay (Tox21):
Records with an inconclusive call do not appear. Activity calls are given as the source filed them. Unless noted, calls follow the shape of the full dose curve.

Assays:
[1] = Nuclear factor erythroid 2-related factor 2/antioxidant responsive element (Nrf2/ARE) small molecule agonists: qHTS cell viability counter screen in human keratinocytes (AID 1919968; active = well fitted curve in the direction sought with a large enough effect in the repeat runs; an effect the other way counts as inactive or inconclusive; also: nearly all actives have a fitted effect of over 55% in size; also: potency is read from the fitted curve at half-maximal effect)
Procedure, shortened: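 Measured as CellTiter-Fluor fluorescence, this readout tracks cytotoxicity in the same wells as the ARE-luciferase screen. HaCaT reporter cells (1,500/well) received compounds after a 5 h pre-incubation and were exposed for 23 h.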

[2] = Nuclear factor erythroid 2-related factor 2/antioxidant responsive element (Nrf2/ARE) small molecule agonists: luciferase reporter gene qHTS assay in human keratinocytes (AID 1919969); also: nearly all actives have a fitted effect of over 35% in size; also: potency is read from the fitted curve at half-maximal effect
[3] = target: Gonadotropin-releasing hormone receptor (Homo sapiens) (UniProt P30968); assay: Human gonadotropin-releasing hormone receptor (GnRHR) small molecule agonists, calcium flux assay in GnRHR-HEK293 cells (AID 1920063); also: nearly all actives have a fitted effect of over 35% in size
Gonadotropin-releasing hormone receptor (Homo sapiens), sequence (P30968 whole entry, looked up): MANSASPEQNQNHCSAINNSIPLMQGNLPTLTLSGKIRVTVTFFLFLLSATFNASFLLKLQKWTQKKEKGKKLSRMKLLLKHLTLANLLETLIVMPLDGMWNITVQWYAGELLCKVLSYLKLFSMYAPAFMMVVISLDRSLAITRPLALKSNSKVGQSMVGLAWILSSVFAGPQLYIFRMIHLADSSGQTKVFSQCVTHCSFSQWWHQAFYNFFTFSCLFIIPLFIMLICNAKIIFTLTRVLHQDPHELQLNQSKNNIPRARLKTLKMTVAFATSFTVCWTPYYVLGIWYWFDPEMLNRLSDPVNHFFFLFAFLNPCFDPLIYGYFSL
Procedure, shortened: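 Fluorescence kinetics (480 nm excitation, 540 nm emission; 3 min, 1 s steps) report calcium mobilisation in human GnRHR-HEK293 cells in agonist mode. Dye incubation: 1 h, 37 C.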

[4] = target: KiSS-1 receptor (Homo sapiens) (UniProt Q969F8); assay: Human kisspeptin (KISS1R) small molecule agonists, calcium flux assay in KISS1R-HEK293 cells (AID 1920064; active = well fitted curve in the direction sought with a large enough effect in the repeat runs; an effect the other way counts as inactive or inconclusive)
KiSS-1 receptor (Homo sapiens), sequence (Q969F8 whole entry, looked up): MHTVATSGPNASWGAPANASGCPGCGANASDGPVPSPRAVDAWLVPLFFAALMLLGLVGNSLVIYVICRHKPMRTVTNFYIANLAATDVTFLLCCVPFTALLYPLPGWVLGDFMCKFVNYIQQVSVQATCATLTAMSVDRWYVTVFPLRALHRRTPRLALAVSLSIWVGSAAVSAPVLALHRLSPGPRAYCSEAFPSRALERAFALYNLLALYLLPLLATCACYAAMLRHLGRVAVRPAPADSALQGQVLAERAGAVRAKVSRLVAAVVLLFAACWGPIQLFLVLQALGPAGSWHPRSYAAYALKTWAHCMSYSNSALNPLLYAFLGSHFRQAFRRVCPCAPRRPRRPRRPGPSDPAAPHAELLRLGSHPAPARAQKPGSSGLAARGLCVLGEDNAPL
Procedure, shortened: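 Measures KISS1R agonism through calcium-sensitive dye fluorescence in stably transfected HEK293 cells, read for 3 min after pin-tool compound delivery; 15-point titrations in triplicate.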

[5] = G protein-coupled receptor (GPCR) small molecule agonists, calcium flux assay: HEK293 wild type cell line counter screen (AID 1920065)
Procedure, shortened: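 Readout: fluorescence at 480 nm excitation/540 nm emission, sampled at 1 s intervals for 3 min. Cells had been cultured 18 h, then dye-loaded 1 h at 37 C before compound or ATP addition.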

[6] = p53 small molecule agonists, cell-based qHTS assay with rat liver microsomes (AID 1963578); also: potency is read from the fitted curve at half-maximal effect
Procedure, shortened: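 Quantitative HTS of the Tox21 10K library: p53RE-bla cells, rat liver microsomes plus NADPH at 0.5 mg/mL final each, 16 h at 37 C, beta-lactamase fluorescence detection.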

[7] = p53 small molecule agonists, cell-based qHTS assay with human liver microsomes: qHTS cell viability counter screen (AID 1963579); also: nearly all actives have a fitted effect of over 45% in size
Procedure, shortened: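 Viability of p53RE-bla cells is measured as CellTiter-Glo luminescence following a 16 h, 37 C incubation with compound, liver microsomes from human donors and NADPH.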

[8] = p53 small molecule agonists, cell-based qHTS assay with rat liver microsomes: qHTS cell viability counter screen (AID 1963580); also: nearly all actives have a fitted effect of over 45% in size
Procedure, shortened: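 Viability is assessed in parallel with the p53 reporter read: HCT-116 p53RE-bla cells receive compounds plus rat microsomes and NADPH (0.5 mg/mL final apiece), incubate 16 h at 37 C, and then CellTiter-Glo luminescence is recorded.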

[9] = p53 small molecule agonists, cell-based qHTS assay: qHTS cell viability counter screen (AID 1963581); also: nearly all actives have a fitted effect of over 45% in size
Procedure, shortened: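 In the same plates used for the p53 bla reporter, HCT-116 cells given compounds for 16 h at 37 C received CellTiter-Glo; luminescence was recorded 30 min later at room temperature.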

[10] = p53 small molecule agonists, cell-based qHTS assay (AID 1963582; active = well fitted activation curve with a large enough effect in the signal ratio in the repeat runs, not every such curve was filed as active; the % refers to the signal ratio)
Procedure, shortened: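 Compounds are pin-transferred in DMSO onto p53RE-bla cells and incubated 16 h at 37 C. The B/G FRET beta-lactamase substrate is then applied for 2 h at RT and fluorescence recorded.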

[11] = target: 5-hydroxytryptamine receptor 2A (Homo sapiens) (UniProt P28223); assay: 5-hydroxytryptamine receptor 2A (HTR2A) small molecule antagonists, cell-based qHTS assay (AID 1963586); also: nearly all actives have a fitted effect of over 45% in size
5-hydroxytryptamine receptor 2A (Homo sapiens), sequence (P28223 whole entry, looked up): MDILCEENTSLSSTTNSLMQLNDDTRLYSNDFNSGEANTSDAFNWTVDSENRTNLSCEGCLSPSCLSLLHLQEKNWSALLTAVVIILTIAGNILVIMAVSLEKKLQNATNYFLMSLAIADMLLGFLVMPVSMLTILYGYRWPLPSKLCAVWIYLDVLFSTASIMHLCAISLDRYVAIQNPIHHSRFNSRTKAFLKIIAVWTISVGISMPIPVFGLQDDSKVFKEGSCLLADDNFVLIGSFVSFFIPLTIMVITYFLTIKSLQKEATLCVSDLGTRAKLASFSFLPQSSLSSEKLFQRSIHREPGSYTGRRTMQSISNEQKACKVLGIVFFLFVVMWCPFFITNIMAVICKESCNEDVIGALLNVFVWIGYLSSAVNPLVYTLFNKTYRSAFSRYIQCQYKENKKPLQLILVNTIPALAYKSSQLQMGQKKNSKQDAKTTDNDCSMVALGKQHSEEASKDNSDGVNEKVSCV
Procedure, shortened: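 Antagonist-mode intracellular calcium assay: DOI (4 nM) added after 5 min compound pre-incubation at room temperature to dye-loaded HTR2A-CHO cells. Fluorescence followed for 3 min, sampled every second.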

[12] = target: 5-hydroxytryptamine receptor 2A (Homo sapiens) (UniProt P28223); assay: 5-hydroxytryptamine receptor 2A (HTR2A) small molecule agonists, cell-based qHTS assay (AID 1963587); also: nearly all actives have a fitted effect of over 30% in size
Procedure, shortened: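 CHO cells stably expressing human HTR2A, plated 18 h, loaded with calcium dye 1 h at 37 C. Agonist mode: compounds added and intracellular calcium fluorescence recorded kinetically for 2 min at 1 sec intervals.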

[13] = target: Muscarinic acetylcholine receptor M1 (Homo sapiens) (UniProt P11229); assay: Cholinergic receptor muscarinic 1 (CHRM1) small molecule antagonists, cell-based qHTS assay (AID 1963588); also: nearly all actives have a fitted effect of over 40% in size; also: potency is read from the fitted curve at half-maximal effect
Muscarinic acetylcholine receptor M1 (Homo sapiens), sequence (P11229 whole entry, looked up): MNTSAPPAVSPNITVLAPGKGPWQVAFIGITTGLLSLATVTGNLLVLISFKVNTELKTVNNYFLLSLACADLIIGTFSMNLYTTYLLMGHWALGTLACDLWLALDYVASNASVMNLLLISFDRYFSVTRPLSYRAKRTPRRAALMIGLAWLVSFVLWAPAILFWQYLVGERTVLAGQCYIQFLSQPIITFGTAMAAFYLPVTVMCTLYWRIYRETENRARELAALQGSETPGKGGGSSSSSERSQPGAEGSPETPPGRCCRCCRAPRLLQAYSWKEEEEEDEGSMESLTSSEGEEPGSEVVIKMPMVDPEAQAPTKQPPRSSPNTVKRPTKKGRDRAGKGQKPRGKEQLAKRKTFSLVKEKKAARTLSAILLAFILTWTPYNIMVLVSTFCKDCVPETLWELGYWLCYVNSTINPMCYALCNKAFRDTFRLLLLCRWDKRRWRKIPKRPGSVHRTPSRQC
Procedure, shortened: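 CHRM1-CHO calcium-flux assay, antagonist mode. Cells were seeded 18 h, dye-loaded 1 h at 37 C and given compound for 5 min at RT, then acetylcholine was added at 50nM. FDSS fluorescence was read 3 min; 15 concentrations, three runs.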

[14] = target: Muscarinic acetylcholine receptor M1 (Homo sapiens) (UniProt P11229); assay: Cholinergic receptor muscarinic 1 (CHRM1) small molecule agonists, cell-based qHTS assay (AID 1963589); also: nearly all actives have a fitted effect of over 35% in size
Procedure, shortened: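 Each compound was tested at 15 concentrations across three independent runs on dye-loaded CHO cells stably expressing human CHRM1, reading intracellular calcium fluorescence kinetically at 1 sec intervals.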

[15] = cAMP Responsive Elements (CRE) small molecule agonists, cell-based qHTS assay (AID 1963590)
Procedure, shortened: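 Cell line: CRE-bla HEK 293T; medium DMEM/10% dialyzed FBS/0.1 mM NEAA/1 mM pyruvate/25 mM HEPES; 3 h compound exposure; beta-lactamase FRET readout after 2 h substrate loading at RT.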

[16] = target: Beta-2 adrenergic receptor (Homo sapiens) (UniProt P07550); assay: Adrenergic beta2 receptor (ADRB2) small molecule antagonists, cell-based qHTS assay (AID 1963592); also: nearly all actives have a fitted effect of over 50% in size; also: potency is read from the fitted curve at half-maximal effect; as to activity change, negative = inhibition: series mostly up to about 92 µM
Beta-2 adrenergic receptor (Homo sapiens), sequence (P07550 whole entry, looked up): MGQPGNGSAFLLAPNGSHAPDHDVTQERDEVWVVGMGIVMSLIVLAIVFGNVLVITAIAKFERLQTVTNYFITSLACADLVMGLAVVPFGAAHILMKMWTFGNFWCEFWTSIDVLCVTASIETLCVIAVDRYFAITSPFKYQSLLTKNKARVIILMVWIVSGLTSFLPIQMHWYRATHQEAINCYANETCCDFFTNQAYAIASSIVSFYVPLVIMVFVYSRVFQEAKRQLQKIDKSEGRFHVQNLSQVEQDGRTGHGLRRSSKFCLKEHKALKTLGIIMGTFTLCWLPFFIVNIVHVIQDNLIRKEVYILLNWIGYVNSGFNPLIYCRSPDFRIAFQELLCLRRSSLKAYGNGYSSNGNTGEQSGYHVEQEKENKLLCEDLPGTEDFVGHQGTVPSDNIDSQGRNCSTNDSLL
Procedure, shortened: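 Cells (CHO, stable ADRB2 overexpression) incubated 18-20hr at 37C; compounds added from DMSO; agonist mix (1nM isoproterenol, 100uM IBMX, 25uM Ro-20-1724) added; 0.5hr RT; d2-cAMP and anti-cAMP-cryptate added; 1hr RT; 665/615 nm read.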

[17] = target: D(2) dopamine receptor (Homo sapiens) (UniProt P14416); assay: Dopamine D2 receptor (DRD2) small molecule agonists, cell-based qHTS assay (AID 1963594); also: nearly all actives have a fitted effect of over 35% in size
D(2) dopamine receptor (Homo sapiens), sequence (P14416 whole entry, looked up): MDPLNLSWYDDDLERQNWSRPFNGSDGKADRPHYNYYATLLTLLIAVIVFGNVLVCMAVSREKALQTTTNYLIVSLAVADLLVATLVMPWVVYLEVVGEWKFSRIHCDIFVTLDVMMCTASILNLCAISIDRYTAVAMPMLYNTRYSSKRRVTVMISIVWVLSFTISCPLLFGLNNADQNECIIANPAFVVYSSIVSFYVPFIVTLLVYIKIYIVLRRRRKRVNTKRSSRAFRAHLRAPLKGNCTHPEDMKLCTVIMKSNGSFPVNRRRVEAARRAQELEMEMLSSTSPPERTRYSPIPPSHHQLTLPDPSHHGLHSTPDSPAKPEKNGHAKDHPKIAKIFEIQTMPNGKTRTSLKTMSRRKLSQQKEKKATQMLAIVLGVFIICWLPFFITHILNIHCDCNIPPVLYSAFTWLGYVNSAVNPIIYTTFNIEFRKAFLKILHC
Procedure, shortened: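 HEK293 cells stably expressing human DRD2, pre-treated with PDE inhibitor Ro20-1724 (0.1 mM final) and compound 10 min at room temperature, then stimulated with NKH477 (200nM […]) for 30 min. cAMP read by HTRF (665/620 nm).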

[18] = target: D(2) dopamine receptor (Homo sapiens) (UniProt P14416); assay: Dopamine D2 receptor (DRD2) small molecule antagonists, cell-based qHTS assay (AID 1963595; active = well fitted inhibition curve with a large enough effect in the signal ratio in the repeat runs, with a control signal flat; the % refers to the signal ratio)
Procedure, shortened: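 Antagonist mode in DRD2-HEK293 cells: after compound addition with 0.1 mM Ro20-1724, cells received quinpirole (12 nM) and NKH477 (200 nM) for 30 min at room temperature; HTRF cAMP read after 1 h detection.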

[19] = cAMP Responsive Elements (CRE) small molecule antagonists, cell-based qHTS assay (AID 1963591; active = well fitted inhibition curve with a large enough effect in the signal ratio in the repeat runs, not every such curve was filed as active; the % refers to the signal ratio)
Procedure, shortened: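 Inhibition of NKH477-driven (0.25 uM final) CRE-beta-lactamase signal in HEK293T cells, 3 h compound exposure at 37 °C, detected by FRET substrate fluorescence.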

[20] = target: Beta-2 adrenergic receptor (Homo sapiens) (UniProt P07550); assay: Adrenergic beta2 receptor (ADRB2) small molecule agonists, cell-based qHTS assay (AID 1963593);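 also: CHO cells stably overexpressing human ADRB2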
Procedure, shortened: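 CHO cells stably over-expressing ADRB2 were plated overnight at 37C, then dosed with compounds plus a stimulation mix containing 100uM IBMX and 25uM Ro-20-1724 for 0.5hr at room temperature. cAMP was measured by HTRF competition, 1hr.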
% is scaled to controls: 0 for no effect and ±100 for the full control effect.

CCCC(C)CC (configuration not stated)
inactive: Potency [1] | Potency [2] | Potency [3] | Potency [4] | Potency [5] | Potency [6] | Potency [7] | Potency [8] | Potency [9] | Potency [10] | Potency [11] | Potency [12] | Potency [13] | Potency [14] | Potency [15] | Potency [16] | Potency [17] | Potency [18]

Cc1ccccc1C(=O)Nc1ccc(C(=O)N2CCCC(O)c3cc(Cl)ccc32)c(C)c1 (configuration not stated)
inactive: Potency [1] | Potency [2] | Potency [3] | Potency [4] | Potency [5] | Potency [6] | Potency [7] | Potency [8] | Potency [9] | Potency [10] | Potency [12] | Potency [13] | Potency [14] | Potency [15] | Potency [19] | Potency [16] | Potency [17] | Potency [18]

CC(=O)c1ccc2c(c1)[C@H](NC(=O)c1ccc(F)cc1)[C@@H](O)C(C)(C)O2
inactive: Potency [1] | Potency [2] | Potency [3] | Potency [4] | Potency [5] | Potency [6] | Potency [7] | Potency [8] | Potency [9] | Potency [10] | Potency [11] | Potency [12] | Potency [14] | Potency [15] | Potency [19] | Potency [16] | Potency [17] | Potency [18]

COc1ccc2c(c1)c(CC(=O)OC/C=C(\C)CC/C=C(\C)CCC=C(C)C)c(C)n2C(=O)c1ccc(Cl)cc1
inactive: Potency [1] | Potency [2] | Potency [3] | Potency [4] | Potency [5] | Potency [6] | Potency [7] | Potency [8] | Potency [9] | Potency [10] | Potency [11] | Potency [12] | Potency [13] | Potency [14] | Potency [19] | Potency [16] | Potency [20] | Potency [17] | Potency [18]

CCCCCC=CCC=CCCCCCCCC(=O)OCC
active: Potency [2] 29.8 µM
inactive: Potency [1] | Potency [3] | Potency [4] | Potency [5] | Potency [6] | Potency [7] | Potency [8] | Potency [9] | Potency [10] | Potency [11] | Potency [12] | Potency [14] | Potency [16] | Potency [18]

CN(C)CCCN(C)C
inactive: activity change, negative = cytotoxicity [1] 3.36% [at 8.39 µM] | activity, positive = activation [2] -12.5% [at 8.39 µM] | activity change [3] -0.775% [at 5.22 µM, active compounds read high] | activation [4] -0.798% [at 6.97 µM] | activation [5] -1.22% [at 5.23 µM] | activation [6] 5.56% [at 5.99 µM] | activity change, negative = cytotoxicity [7] -2.9% [at 5.99 µM] | activity change, negative = cytotoxicity [8] 0.34% [at 5.99 µM] | activity change, negative = cytotoxicity [9] -23% [at 5.99 µM] | activation [10] 3.48% [at 5.99 µM] | activity, negative = inhibition [11] 12.1% [at 5.62 µM] | activity, negative = inhibition [13] 1.9% [at 5.58 µM] | activation [14] -0.0477% [at 6.97 µM] | activation [15] -0.0363% [at 8.39 µM] | activity change, negative = inhibition [19] -6.12% [at 8.39 µM] | activity change, negative = inhibition [16] 3.37% [at 8.39 µM] | activity change, negative = inhibition [18] 3.98% [at 8.38 µM]

CCOC(=O)Nc1ccc2c(c1)N(C(=O)CCN1CCOCC1)c1ccccc1S2
active: Potency [13] 0.918 µM
inactive: Potency [1] | Potency [2] | Potency [3] | Potency [4] | Potency [5] | Potency [6] | Potency [7] | Potency [8] | Potency [9] | Potency [10] | Potency [12] | Potency [14] | Potency [15] | Potency [16] | Potency [17] | Potency [18]

CC(C)c1ccccc1N
inactive: Potency [1] | Potency [2] | Potency [3] | Potency [4] | Potency [5] | Potency [6] | Potency [7] | Potency [8] | Potency [9] | Potency [10] | Potency [11] | Potency [12] | Potency [14] | Potency [15] | Potency [19] | Potency [16] | Potency [18]

O=S(=O)(Oc1ccc(Cl)cc1)c1ccccc1
inactive: Potency [1] | Potency [2] | Potency [3] | Potency [4] | Potency [5] | Potency [6] | Potency [7] | Potency [8] | Potency [11] | Potency [12] | Potency [14] | Potency [15] | Potency [19] | Potency [16] | Potency [17] | Potency [18]
active: Potency [13] 11.9 µM

CCOC(=O)COC(=O)c1cc(Oc2ccc(C(F)(F)F)cc2Cl)ccc1[N+](=O)[O-]
active: Potency [16] 61.1 µM
inactive: Potency [1] | Potency [2] | Potency [3] | Potency [4] | Potency [5] | Potency [6] | Potency [7] | Potency [8] | Potency [9] | Potency [11] | Potency [12] | Potency [13] | Potency [14] | Potency [17]

CCc1cc(C2=C(C(=O)O)N(c3ccccc3C(F)(F)F)S(=O)(=O)c3ccccc32)cc2c1OCO2
inactive: Potency [1] | Potency [2] | Potency [3] | Potency [4] | Potency [5] | Potency [6] | Potency [7] | Potency [8] | Potency [9] | Potency [11] | Potency [13] | Potency [14] | Potency [16] | Potency [18]

CCOC(=O)C1=C(C)NC(C)=C(C(=O)OCC)C1c1ccccc1/C=C/C(=O)OC(C)(C)C
active: Potency [1] 18.8 µM | Potency [6] 19.9 µM
inactive: Potency [2] | Potency [3] | Potency [4] | Potency [5] | Potency [7] | Potency [8] | Potency [16] | Potency [17] | Potency [18]

CSC(=O)c1cccc2nnsc12
inactive: Potency [1] | Potency [2] | Potency [3] | Potency [4] | Potency [5] | Potency [6] | Potency [7] | Potency [8] | Potency [10] | Potency [11] | Potency [12] | Potency [13] | Potency [14] | Potency [15] | Potency [18]

O=C(O)c1c2ccccc2cc2ccccc12
active: Potency [2] 48.4 µM
inactive: Potency [1] | Potency [3] | Potency [4] | Potency [5] | Potency [6] | Potency [7] | Potency [8] | Potency [10] | Potency [11] | Potency [12] | Potency [13] | Potency [14] | Potency [19] | Potency [16] | Potency [20] | Potency [18]

CCCCCCCCCCCC(=O)OCC
inactive: Potency [1] | Potency [2] | Potency [3] | Potency [4] | Potency [5] | Potency [6] | Potency [7] | Potency [8] | Potency [10] | Potency [11] | Potency [12] | Potency [13] | Potency [14] | Potency [15] | Potency [19] | Potency [16] | Potency [20] | Potency [17] | Potency [18]
